Cruzain inh noDet – inhibitors of Trypanosoma cruzi cruzain without detergent; P25779; purified cruzain, Z-FR-AMC fluorescence, no detergent; Potency, µM, without a hit: max response, negative = inhibition, usual class: inhibitors; 200,000 tested, 2.3% active; AID 1476;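 note: plate controls were enzyme without inhibitor for no effect and buffer without enzyme for full effect; nearly all actives have a fitted effect of over 40% in size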
Target sequence (P25779 123-467 limits assumed): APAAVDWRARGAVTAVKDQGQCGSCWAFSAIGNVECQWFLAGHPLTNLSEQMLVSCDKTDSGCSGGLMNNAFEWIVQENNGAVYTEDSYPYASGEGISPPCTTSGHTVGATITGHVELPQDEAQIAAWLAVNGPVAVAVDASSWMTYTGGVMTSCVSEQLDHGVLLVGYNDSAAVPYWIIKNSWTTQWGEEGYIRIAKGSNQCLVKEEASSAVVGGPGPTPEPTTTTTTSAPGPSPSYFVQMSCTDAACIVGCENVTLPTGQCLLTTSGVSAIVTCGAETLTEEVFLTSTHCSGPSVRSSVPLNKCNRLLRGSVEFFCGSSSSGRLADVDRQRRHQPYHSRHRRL
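Detergent-free condition (0.00005% Triton X-100) in acetate buffer pH 5.5 with DTT. 1.5 nM enzyme and compound were pre-mixed 15 min, then 2 uM Z-FR-AMC substrate added; reaction progress from fluorescence change between first and third reads (60 s).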
Cruzain Triton – inhibitors of Trypanosoma cruzi cruzain with detergent; 200,000 tested, 0.43% active; purified cruzain, Z-FR-AMC fluorescence, 0.01% Triton; P25779; AID 1478; Potency, µM, for the others: max response, negative = inhibition, usual class: inhibitors;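 note: plate controls were neutral wells for no effect and buffer without enzyme for full effect; nearly all actives have a fitted effect of over 40% in size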
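Compounds were screened in titration against cruzain (1.5 nM) with 0.01% Triton X-100 to counter colloidal aggregation. Activity was the AMC fluorescence increase over 60 s after adding 2 uM Z-FR-AMC at pH 5.5.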
The depositor's hits bear a star; ? = inconclusive. A selection: hits, their analogues and other compounds. The true share with any hit is near 2.5%. Calls come from the whole dose curve; as a rule, active = well fitted curve in the direction sought with a large enough effect; inconclusive = small, poorly fitted or top-dose-only effect, or another doubt; inactive = no such curve, though single readings can be large; an effect the other way counts as inactive or inconclusive. Potency is the fitted concentration of half-maximal effect.

SMILES | Cruzain inh noDet | Cruzain Triton
O=C(COC(=O)c1cc(-c2ccccc2)nc2ccccc12)Nc1ccc2c(c1)OCO2 | ? | -4%
CCCN1C(=O)c2[nH]nc(-c3ccccc3O)c2C1c1cccc(OCc2ccccc2)c1 (stereo unspecified) | ? | -7%
CCOC(=O)CSc1nc2sc(C)c(C)c2c(=O)n1N | -9% | -1%
CCn1ccc2cc(S(=O)(=O)N3CCCN(C(=O)NCCOC)CC3)ccc21 | 3% | -1%
Cc1ccc(-c2csc3nc(SCC(N)=O)n(Cc4ccccc4)c(=O)c23)cc1 | 7% | -2%
Cc1ccc(N2CCN(C(=O)c3cn(C)c4ccc(S(=O)(=O)N5CCCC5)cc4c3=O)CC2C)cc1 (stereo unspecified) | ? | -4%
O=C(O)/C=C\c1c2ccc(=O)c(O)c-2oc2c(O)c(O)ccc12 | 5% | -17%
CCOc1ccc(-c2cc(C(=O)Nc3ccc4c(c3)OCCO4)c3ccccc3n2)cc1 | ? | -5%
CCc1ccc(NC(=O)Cn2nc(C(F)(F)F)c3c2CCC3)cc1 | -18% | -3%
CCc1ccc(NC(=O)CC2C(=O)N(c3cccc(C)c3)C(=O)N2CCC(C)C)cc1 (stereo unspecified) | 28% | -10%
Cc1ccc(NC(=O)CSc2nnnn2-c2ccc3c(c2)OCO3)cc1C | 25µM* | 4%
CC1=NN(c2nc(-c3ccc(C)cc3)cs2)C(=O)C1N=Nc1ccc2ccccc2c1 (stereo unspecified) | 3.2µM* | -7%
CCn1c2ccccc2c2nnc(SCCN3CCCCC3)nc21 | -1% | -7%
N#Cc1ccc(-c2csc(NNC(=O)c3ccc(Br)cc3)n2)cc1 | 7.9µM* | -2%
c1ccc2cc(NCNc3ccc4ccccc4c3)ccc2c1 | -8% | -1%
COc1cccc(C(=O)c2cn(CC(=O)NCc3ccccc3)c3nc(C)ccc3c2=O)c1 | -13% | -1%
COCCCNC(=O)c1[nH]c2cc(OC)ccc2c1Sc1ccc(C)cc1 | 26% | 1%
CC(=O)c1ccc(NC(=O)C(C)OC(=O)c2ccc(NS(=O)(=O)c3ccc(F)c(F)c3)cc2)cc1 (stereo unspecified) | 16µM* | -7%
COc1cccc(CNC(=O)Cn2cc3c(n2)-c2c(oc(C(=O)N4CCCC4)c2C)CC3)c1OC | 18% | -3%
Cc1cc(=O)n2nc(N3CCC(C(=O)Nc4ccc(C(C)C)cc4)CC3)sc2n1 | 10% | -4%
CCOC(=O)CC(=O)CSc1nc(C)cc(C)c1C#N | 4% | 3%
c1cc(CSSCc2ccncc2)ccn1 | ? | 2.8µM*
CCOc1ccc2c(c1)c1nnc(SCC(=O)N3CCCCC3C)nc1n2C (stereo unspecified) | ? | 0%
COc1ccc(NC(=O)/C(C#N)=C\c2cc(C)n(-c3ccc(Oc4ccc([N+](=O)[O-])cn4)cc3)c2C)cc1 | 7.9µM* | 1%
c1ccc(-c2nc(NCC3CCCO3)c3ccccc3n2)nc1 (stereo unspecified) | 0% | 4%
SMILES | Cruzain inh noDet | Cruzain Triton
O=C(Nc1ccc(Cl)cc1)Nc1nc(-c2sccc2Br)cs1 | 10µM* | 6%
Cc1ccc(NS(=O)(=O)c2cccc(C(=O)O)c2)c(C)c1 | 1% | 2%
COc1ccc(CCNC(=O)c2ccc3c(c2)N(Cc2ccc(F)cc2)C(=O)c2ccccc2S3(=O)=O)cc1OC | ? | -4%
O=C(CSc1nc2ccccc2s1)NCCOc1ccccc1 | 0% | -5%
COCCn1ccc2c(OCC(=O)Nc3cccc(OC)c3)cccc2c1=O | -6% | -5%
CCc1nnc(SCC(=O)Nc2cc(Cl)c(OC)cc2OC)c2cc3oc(C)cc3n12 | -16% | -1%
COCCCNc1nc2c(-c3cccc(Br)c3)nnn2c2ccccc12 | 4% | 0%
Cn1c(-c2ccc(-c3ccccc3)cc2)c[nH]c1=S | 10µM* | -9%
CCCCCCC(=O)N(O)C1CC(=O)N(c2ccc(Br)cc2)C1=O (stereo unspecified) | 10µM* | 2%
C/C(=N\O)c1cccc[n+]1Cc1ccccc1 | -3% | 0%
Cc1ccc(C)c(NC(=O)Cn2c(=O)n(Cc3ccco3)c(=O)c3oc4ccccc4c32)c1 | -19% | -3%
Cc1ccc(NC(=O)c2c(Nc3ccccc3C)sc(C(=O)c3ccccc3)c2N)cc1 | 6.3µM* | -1%
CN1CCN(S(=O)(=O)c2cccc(C(=O)Nc3sc4c(c3-c3nc5ccccc5[nH]3)CCCC4)c2)CC1 | 16µM* | -6%
Oc1c(C=C2N=c3ccccc3=N2)sc(=S)n1-c1ccc(F)cc1 | 20µM* | -6%
Cc1ccc([C@@]2(C)CC/C(=N/N=C3\CC[C@](C)(c4ccc(C)c(C)c4)c4cc(C)c(C)cc43)c3cc(C)c(C)cc32)cc1C | 0% | -1%
CC(C)OC(=O)c1cc2ccccc2[nH]1 | -10% | -5%
CSc1cccc(Nc2nc3c(S(=O)(=O)c4ccccc4)nnn3c3ccc(Cl)cc23)c1 | -5% | 0%
Cc1ccc2c(c1)c1c3n2CCN(C(=O)c2ccc(C(F)(F)F)cc2)C3CCC1 (stereo unspecified) | -14% | 2%
N#Cc1ccc(-c2cccs2)nc1SCC(=O)Nc1cccc(C(F)(F)F)c1 | 20µM* | -4%
O=C(Nc1ccc2oc(-c3ccc4ccccc4c3)nc2c1)c1ccc2c(c1)OCCO2 | 10µM* | -3%
CCOc1ccccc1NC(=O)CSC1=C(C#N)C(c2ccco2)C(C(=O)Nc2nc3ccccc3s2)=C(C)N1 (stereo unspecified) | 7.9µM* | -9%
Cn1nc(-c2ccccc2)c(COC(=O)c2cccc(Cl)c2)c1S(=O)(=O)c1ccccc1 | 25µM* | 2%
Cc1ccc(C2=N/C(=C\c3cccnc3)C(=O)O2)cc1 | 13µM* | 14µM*
CCc1ccccc1N(C)C(=O)c1cn(CC(C)C)c(=O)c2cc(OC)c(OC)cc12 | ? | -4%
COc1cccc(NC(=O)CSc2nc3ccc(NC(=O)c4ccco4)cc3s2)c1 | -2% | -4%
SMILES | Cruzain inh noDet | Cruzain Triton
c1ccc(CCNc2nc3ccccc3n3nnnc23)cc1 | 13µM* | 3%
COc1ccc2c(c1)c1c(c(=O)n(-c3ccc(C)cc3)c(=O)n1CC(=O)Nc1cc(C)ccc1C)n2C | -7% | -2%
Cc1cccc(N2CCN(C(=O)c3ccc(Cl)c(S(=O)(=O)N4CCc5ccccc5C4)c3)CC2)c1C | 10µM* | -4%
CSCCC(NC(=O)c1cccc([N+](=O)[O-])c1)c1nc2ccccc2[nH]1 (stereo unspecified) | ? | -27%
Cc1ccc(-c2nc3cc(C(C)C)ccc3o2)cc1NC(=O)c1cc2ccccc2o1 | ? | -1%
CC(C)(C)c1ccc(C(=O)NCC(c2cccnc2)N2CCc3ccccc3C2)cc1 (stereo unspecified) | -14% | 2%
O=C(Nn1c(O)c(C=C2N=c3ccccc3=N2)sc1=S)c1ccccc1 | -7% | -2%
COc1cc(OC)c(NC(=O)N2CCc3c([nH]c4ccccc34)C2c2ccccc2F)cc1Cl (stereo unspecified) | 16µM* | -4%
CCn1cc2nc(SCC(=O)Nc3cc(OC)ccc3OC)n(Cc3ccc(Cl)cc3)c(=O)c2n1 | 15% | -5%
COc1ccc(-c2nnc(-c3ccc(N)cc3)o2)cc1 | -17% | -5%
Cc1ccc(O)c(C(=O)c2cc(C(=O)NCc3ccccc3)c(=O)n(Cc3ccccc3)c2)c1 | ? | -3%
CN1CCN(c2ncc3nc(-c4ccc(Cl)cc4)c(=O)n(C)c3n2)CC1 | ? | -8%
CCc1nc2ccccc2n1CCCCOc1ccc(C)cc1 | 6% | -11%
CCC(C)Sc1nc2c(cnn2-c2ccc(C)cc2)c(=O)[nH]1 (stereo unspecified) | 20µM* | 2%
Cc1cc(S(=O)(=O)C(CNC(=O)c2ccc(OC(C)C)cc2)c2cccs2)ccc1F (stereo unspecified) | -9% | -5%
CCOc1ccc(-n2c(Cc3ccccc3)nnc2SCc2nc(-c3cccs3)no2)cc1 | 11% | -8%
CCN(CC)C(=O)CN(C#N)c1nc(OC)nc(N(C)C)n1 | -16% | -1%
Cc1cc(C)cc(NC(=O)CCn2cnc3ccccc3c2=O)c1 | -11% | -1%
COc1ccc(CN(C)S(=O)(=O)c2nnc(NC(=O)C(C)C)s2)cc1OC | -9% | -6%
CCOC(=O)c1cc(-c2ccccc2)sc1NC(=O)C(C)N1C(=O)NC(C)(c2ccc(Cl)cc2)C1=O (stereo unspecified) | 4µM* | 0%

Screening data deposited in PubChem by National Center for Advancing Translational Sciences (NCATS).
